Compound activity: PubChem, National Center for Advancing Translational Sciences (NCATS)
ELG1 DNA repair: blocks ELG1-dependent DNA repair in HEK293T cells; HEK293T ELG1-luciferase reporter, luminescence, 16 h; DNA damage induced by 5-fluorouridine; Potency, µM (series often up to 46.1 µM), hits mostly inhibitors; 2.3% of 330,000 active; AID 504467; note: nearly all actives have a fitted effect of over 55% in size
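In this reporter screen, reduction of luminescence relative to DMSO vehicle indicated activity. Compounds and 5-fluorouridine were added together to 2,000 cells per well, incubated for 16 hr at 37 °C, then developed with ONE-Glo.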
A549 viability: A549 cytotoxicity, counter-screen for Nrf2 inhibitors; A549 ARE-Fluc cells, CellTiter-Fluor viability, 18-24 h; Potency, µM (titrated, usually from 46 µM), usual class: inhibitors; 0.16% of 390,000 active; AID 504648
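Cytotoxicity counterscreen: CellTiter-Fluor fluorescence was measured in A549 ARE_Fluc cells after 18-24 h of compound exposure in a concentration series. The subsequent BugLite luminescent read reports ARE-luciferase activity.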
mIDH1 inhibitor: inhibitors of human mutant IDH1 R132H | O75874 | IDH1-R132H enzyme, NADPH consumption, diaphorase/resazurin fluorescence | Potency, µM (titrated, usually from 76.6 µM), most hits filed as inhibitors | 0.093% of 390,000 active | AID 602179; note: nearly all actives have a fitted effect of over 65% in size
Target sequence (O75874 whole entry R132H, stated change not applied): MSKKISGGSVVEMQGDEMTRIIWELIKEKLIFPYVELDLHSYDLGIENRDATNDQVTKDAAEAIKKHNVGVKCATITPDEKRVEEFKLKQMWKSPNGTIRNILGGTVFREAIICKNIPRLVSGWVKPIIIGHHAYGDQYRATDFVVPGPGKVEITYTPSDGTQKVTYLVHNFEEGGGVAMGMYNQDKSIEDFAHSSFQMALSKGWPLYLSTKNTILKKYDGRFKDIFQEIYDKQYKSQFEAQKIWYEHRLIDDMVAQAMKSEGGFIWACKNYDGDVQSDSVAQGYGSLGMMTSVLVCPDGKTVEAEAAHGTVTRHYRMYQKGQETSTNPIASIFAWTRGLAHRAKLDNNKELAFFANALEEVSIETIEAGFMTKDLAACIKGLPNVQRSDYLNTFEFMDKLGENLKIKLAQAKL
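IDH1-R132H (0.5 ug/mL dispensed) in pH 7.5 Tris buffer was preincubated 30 min with compound, then given a substrate mix of 0.016 mM NADPH and 2 mM alpha-KG for 80 min at room temperature; remaining NADPH was read by diaphorase/resazurin fluorescence.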
Nrf2 activator: Nrf2 pathway activation; AREc32 ARE-luciferase reporter (MCF7-derived line), luminescence, 24 h; AID 624171; Potency, µM (series often up to 46.1 µM), actives largely listed as activators; 0.31% of 410,000 active; note: nearly all actives have a fitted effect of over 65% in size
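Reporter line AREc32 (ARE-Fluc), seeded overnight in OPTI-MEM with 5% FBS; compound pin-transferred, 24 hr at 37 deg C, 5% CO2; luminescent read-out.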
Nrf2 block: blocks Nrf2 signaling; A549 ARE-Fluc reporter, luciferase luminescence, 18-24 h; 2.1% of 360,000 active; Potency, µM (titrated, usually from 46 µM), usual class: inhibitors; note: nearly all actives have a fitted effect of over 60% in size
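Concentration-response testing used A549 ARE_Fluc cells at 5000 cells/well. Following an 18-24 h compound incubation, viability was read by fluorescence (Ex 405/Em 525) and luciferase output by luminescence.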
Hits are given with their value; n = inactive; u = inconclusive; x = no result shown; [ ] = dose if it differs, or a comment. This is a sample that favours compounds with a hit; in the whole collection about 3.8% have one here. Calls come from the whole dose curve; as a rule, active = well fitted curve in the direction sought with a large enough effect; inconclusive = small, poorly fitted or top-dose-only effect, or another doubt; inactive = no such curve, though single readings can be large; an effect the other way counts as inactive or inconclusive.

SMILES	ELG1 DNA repair	A549 viability	mIDH1 inhibitor	Nrf2 activator	Nrf2 block
Cc1ccc(NC(=O)c2cc(-c3cccs3)nc3ccccc23)c(C)c1	x	n	n	n	n
O=C(Nc1ncc(Cc2ccccc2)s1)C1CCN(C(=O)c2ccco2)CC1	x	n	x	x	21µM
CCOC(=O)N1CCN(C(=O)c2cnn(-c3cccc(F)c3)c2-n2cccc2)CC1	x	n	n	n	n
Cc1ccc(N2CCN(/N=C/c3ccncc3)CC2)cc1	18.3µM	n	n	n	u
CC(C)(C)OC(=O)C[C@@H]1C/C=C\C[C@@H](CC(=O)N(CCO)Cc2ccccc2)C(=O)N2CCC[C@@H]2COC1=O	n	n	n	n	n
FC(F)(F)c1ccc(C2[C@H]3CN(Cc4cccnc4)[C@H](c4ccccc4)C34CC2(c2cccnc2)C4)cc1 (stereo partly drawn)	n	u	n	n	26µM
Cc1cc2nc(-c3cccc(NC(=O)C(C)C)c3C)oc2cc1C	x	n	n	n	x
Cc1ccc2c(C(=O)N3CCN(c4ccccc4)CC3)cc(-c3cccnc3)nc2c1C	u	u	n	n	20.6µM
COc1ccc(CN2C(=O)c3ccccc3NC2c2ccc(OC)c(COc3ccc(NC(C)=O)cc3)c2)cc1 (stereo not drawn)	x	n	x	x	n
Cc1ccc2c(CN3CCN(S(=O)(=O)c4ccccc4C(F)(F)F)CC3)cc(=O)oc2c1C	16µM	n	n	n	5.2µM
O=C(CCCN1C(=O)/C(=C/c2ccc3c(c2)OCO3)SC1=S)Nc1cccc(C(=O)O)c1	u	n	n	n	10µM
Oc1c(N=NC(=S)Nc2ccccc2F)c2ccccc2n1Cc1cccc(Cl)c1	u	u	n	n	u
COc1ccc(CNC(=O)C2CCCN(C(=O)Nc3ccc(OC)cc3)C2)cc1 (stereo not drawn)	n	n	n	n	n
O=C(CSc1cn(CCNC(=O)c2ccccc2F)c2ccccc12)Nc1ccc2c(c1)OCCO2	x	n	n	n	n
N#Cc1c(NCc2ccccc2)ccnc1NCc1cccnc1	n	n	n	n	6.51µM
CCn1c(Oc2ccc(F)cc2)nc2c1c(=O)n(C)c(=O)n2C	8.2µM	n	n	n	n
COc1ccc(-c2c(C#N)c(SCC(=O)Nc3ccc(Br)cc3)nc(C)c2C(=O)Nc2ccccc2)cc1	x	n	x	n	n
COc1ccccc1NC(=O)Cc1csc(NC(=S)Nc2ccccc2)n1	n	18.4µM	n	n	20.6µM
O=C(CCCCCCCC(=O)N1CCCC1)N1CCCC1	x	n	n	n	n
O=C(CCNS(=O)(=O)c1ccccc1)N1CCN(C(c2ccccc2)c2ccccc2)CC1	23µM	x	x	x	x
Cc1ccc(Cl)cc1-n1ncc2c(N3CCN(Cc4ccccc4)CC3)ncnc21	x	u	n	n	x
CCOC(=O)c1c(C)[nH]c(C(=O)OCC(=O)c2ccc3c(c2)NC(=O)CO3)c1C	n	n	n	n	n
COc1ccccc1NC(=O)Nc1nc(CC(=O)N2CCN(c3ccccc3F)CC2)cs1	16.4µM	n	n	n	n
O=C(c1cc(-c2cccnc2)nc2ccc(Br)cc12)N1CCN(c2ncccn2)CC1	u	n	n	n	n
Cc1nc(N2CCC(C)CC2)c2oc3ccccc3c2n1	20.6µM	n	n	n	u
SMILES	ELG1 DNA repair	A549 viability	mIDH1 inhibitor	Nrf2 activator	Nrf2 block
O=C(NCc1ccco1)c1ccc(COc2cccc3ccccc23)cc1	n	n	n	n	16µM
CC(C)C[C@@H](COCc1ccc(C(F)(F)F)cc1)N1CCN(C(=O)c2ccc(C(F)(F)F)cc2)CCC1=O	x	x	x	n	x
Nc1nc(CSc2nnnn2-c2ccccc2)nc(N2CCCc3ccccc32)n1	16µM	n	n	n	n
CC(=O)c1c(C)[nH]c(C(=O)NCC2CCCCC2)c1C	u	n	n	n	u
COc1ccc(NS(=O)CCCc2ccccc2)cc1 (stereo not drawn)	x	x	x	n	x
Cc1noc(C)c1S(=O)(=O)N(C)C[C@H]1Oc2ccc(NC(=O)CCC(F)(F)F)cc2C(=O)N([C@H](C)CO)C[C@@H]1C	n	n	n	n	n
Cc1cccc(C)c1NC(=O)CSc1ncc2c(n1)-c1ccc(Cl)cc1N(Cc1ccccc1)S2(=O)=O	x	n	n	n	n
O=C(NNC1=Nc2ccccc2SC1)c1ccc(F)cc1	9.2µM	n	n	n	23µM
CC(=O)N1c2ccc(S(=O)(=O)N3CCC(C(=O)NCc4ccc(Cl)cc4)CC3)cc2CC1C (stereo not drawn)	10µM	n	n	n	u
COc1ccc(C2(c3ccc(OC(C)=O)cc3OC(C)=O)CC(c3ccccc3)NC(=S)N2)cc1 (stereo not drawn)	n	u	n	n	21µM
CCSc1nnc(NC(=O)C(CC)(C(F)(F)F)C(F)(F)F)s1	u	u	n	n	15µM
COC(=O)c1cc2occc2n1CC(=O)Nc1ccc(N(C)C)cc1	x	n	n	n	n
Cc1nc(N2CCCC2)c2c(C(=O)Nc3cccc(Cl)c3)c(C)oc2n1	x	n	n	n	u
CC(C)(C)CNC(=O)c1cccc2c1C(=O)c1ccc(N3CCCC3)cc1S2(=O)=O	16µM	n	n	n	u
CC(=O)N1c2ccc(S(=O)(=O)NCC3CCC(C(=O)N4CC(C)CC(C)C4)CC3)cc2CC1C (stereo not drawn)	n	n	n	n	16µM
Cc1ccc(-c2nnc(-c3cccc(Br)c3)o2)cc1	u	n	n	u	u
O=C(CCSc1ccc(Cl)cc1)N1CCN(c2ccc(O)cc2)CC1	8.2µM	n	n	n	n
COc1cccc(NC(=O)c2cc(-c3ccc(C)o3)nc3ccccc23)c1	n	n	n	n	n
COc1ccc(S(=O)(=O)N2CCN(CC(=O)c3[nH]c(C)c(C(C)=O)c3C)CC2)cc1OC	n	n	n	n	n
COc1ccc2cc(C(=O)NCc3ccccc3)[nH]c2c1	n	n	n	n	u
O=C(Nc1cc(C(F)(F)F)ccc1Cl)[C@H](O)CCc1ccccc1	x	u	x	x	26µM
CCN1CCN(C(=O)CCN(CC(C)C)c2nc(-c3cccs3)nc3ccccc23)CC1	x	n	x	x	n
O=C(Nc1ccc(F)cc1)c1nn(-c2ccccc2)c(=O)cc1Cl	u	u	n	n	18µM
CCOc1ccccc1NC(=O)c1nnn(CC(=O)Nc2ccccc2CC)c1N	x	n	n	n	n
Cc1nn(-c2ccccc2)c(=O)c2ccccc12	u	n	n	n	n
O=C(N/N=C/c1ccc([N+](=O)[O-])cc1)c1ccc(NS(=O)(=O)c2cccs2)cc1	n	n	n	n	n
CCN(CC)S(=O)(=O)c1ccc(N2CCOCC2)c(NC(=O)C23CC4CC(CC(Cl)(C4)C2)C3)c1	9.2µM	n	n	n	n
COc1ccccc1C(=O)COC(=O)c1cc(S(=O)(=O)N2CCCCC2)ccc1N1CCOCC1	u	n	n	n	n
O=C(c1ccc(S(=O)(=O)Cc2cc(F)ccc2F)c([N+](=O)[O-])c1)N1CCCC1	n	n	n	8.9µM	u
C[C@@H]1CN(C(=O)c2cc(COc3cccc(C(F)(F)F)c3)on2)C[C@H](C)O1	14.6µM	n	n	n	n
